The text below walks through data of the supplement of paper PMC9254222.

This experiment deals with HEK293T (UBE3A T485A transfected, BAR Wnt reporter). The experiment can be described thus: Renilla luciferase signal (cell health) relative to plate median (fold (linear ratio)); higher = higher Renilla signal. The settings on record: 24 h. In short, it runs like this: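 HEK293T cells were grown in DMEM with 10% FBS at 37°C and 5% CO2, at 4500 cells/well in white 384-well plates. They were transfected with a BAR firefly luciferase Wnt reporter, TK-Renilla and an expression plasmid using Fugene 6. Four hours later, robots dosed the chemicals at 0.01–100 uM for 24 h, followed by Dual-Glo luciferase readout. Wnt activity (firefly/Renilla ratio) and cell health (raw Renilla) were median-centred per plate, averaged over four biological replicates.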

Over roughly 1,100 compounds, “Renilla luciferase signal (cell health) relative to plate median” has its median near 0.97; the highest 2% begin near 1.6. This is one part of a sample in which the highest values are shown more often than they occur.

Consider `CCN(CC)c1nc(C)cc(OP(=S)(OC)OC)n1` [Pirimiphos-methyl], for which the Renilla luciferase signal turned out to be 1.11 (concentration: 0.01 uM); 1.2 (concentration: 0.1 uM); 1 (concentration: 1 uM); 0.992 (concentration: 10 uM); 1.53 (concentration: 100 uM).
For `CCSC(=O)N(CC)C1CCCCC1` [Cycloate], the Renilla luciferase signal (concentration: 0.01 uM) came to 0.797; the Renilla luciferase signal (concentration: 0.1 uM) worked out at 0.996; the Renilla luciferase signal (concentration: 1 uM) amounted to 0.924; the Renilla luciferase signal (concentration: 10 uM) amounted to 1.01; the Renilla luciferase signal (concentration: 100 uM) came out at 1.15.
Take `COP(=S)(OC)Oc1nc(Cl)c(Cl)cc1Cl` [Chlorpyrifos-methyl]: the Renilla luciferase signal by setting is: (concentration: 0.01 uM) 1.5; (concentration: 0.1 uM) 1.18; (concentration: 1 uM) 1.01; (concentration: 10 uM) 1.04; (concentration: 100 uM) 0.838.
On to `Nc1c(Cl)cc([N+](=O)[O-])cc1Cl` [Dicloran], for which the Renilla luciferase signal runs as follows: (concentration: 0.01 uM) 0.651; (concentration: 0.1 uM) 0.765; (concentration: 1 uM) 0.894; (concentration: 10 uM) 0.77; (concentration: 100 uM) 0.167.
With `Clc1ccc(C(c2ccc(Cl)cc2)C(Cl)(Cl)Cl)cc1`, the Renilla luciferase signal (concentration: 0.1 uM) came out at 0.841, the Renilla luciferase signal (concentration: 1 uM) turned out to be 0.863, the Renilla luciferase signal (concentration: 10 uM) was determined as 0.92 and the Renilla luciferase signal (concentration: 100 uM) stood at 0.995.
Take `CC(C)(C)C(O)C(Oc1ccc(Cl)cc1)n1cncn1` (stereo not drawn) [Triadimenol]: the Renilla luciferase signal was determined as 1.01 (concentration: 0.01 uM); 0.885 (concentration: 0.1 uM); 0.844 (concentration: 1 uM); 0.906 (concentration: 10 uM); 0.699 (concentration: 100 uM).
As to `CNC(=O)CSP(=S)(OC)OC` [Dimethoate], the Renilla luciferase signal is, setting by setting: (concentration: 0.01 uM) 1.22; (concentration: 0.1 uM) 0.985; (concentration: 1 uM) 0.987; (concentration: 10 uM) 1.12; (concentration: 100 uM) 1.67.
As for `CCOC1Oc2ccc(OS(C)(=O)=O)cc2C1(C)C` (stereo not drawn) [Ethofumesate], the Renilla luciferase signal is, setting by setting: (concentration: 0.01 uM) 0.946; (concentration: 0.1 uM) 1.07; (concentration: 1 uM) 0.964; (concentration: 10 uM) 0.843; (concentration: 100 uM) 1.01.
Take `CCC(C)(NC(=O)c1cc(Cl)c(C)c(Cl)c1)C(=O)CCl` (stereo not drawn) [Zoxamide]: the Renilla luciferase signal is, setting by setting: (concentration: 0.01 uM) 1.25; (concentration: 0.1 uM) 1.05; (concentration: 1 uM) 0.961; (concentration: 10 uM) 0.117; (concentration: 100 uM) 0.0244.
On the same counts, the results for `COP(=O)(OC)O/C(C)=C/C(=O)N(C)C` [Dicrotophos] are 1.19, 1.16, 0.994, 1.09 and 1.78.
For `CCNC(=O)NC(=O)/C(C#N)=N/OC` [Cymoxanil] the same measures were 1.26, 1.16, 1.08, 1.15 and 2.39.
As to `Clc1ccccc1Cl` [1,2-Dichlorobenzene], the Renilla luciferase signal came out at 1.14 (concentration: 0.1 uM), 0.945 (concentration: 1 uM), 1.05 (concentration: 10 uM) and 1.27 (concentration: 100 uM).
`COc1cc(-c2ccc(N)c(OC)c2)ccc1N.Cl.Cl` [3,3'-Dimethoxybenzidine dihydrochloride]: the Renilla luciferase signal is, setting by setting: (concentration: 0.1 uM) 0.847; (concentration: 1 uM) 0.823; (concentration: 10 uM) 0.799; (concentration: 100 uM) 0.158.
For `C1=CCCC=CCCC=CCC1` [1,5,9-Cyclododecatriene] the same measures were 0.691, 0.775, 0.813 and 1.02.
Consider `CCCCCCCCCc1ccc(O)cc1` [4-Nonylphenol, branched], for which the Renilla luciferase signal (concentration: 0.1 uM) came out at 1, the Renilla luciferase signal (concentration: 1 uM) is 0.945, the Renilla luciferase signal (concentration: 10 uM) came to 1.06 and the Renilla luciferase signal (concentration: 100 uM) is 0.973.
On the same counts, the results for `CCOP(=S)(OCC)SCSP(=S)(OCC)OCC` [Ethion] are 0.929, 0.935, 0.973 and 1.13.
For `N#CN` [Cyanamide], the Renilla luciferase signal is 0.837 (concentration: 0.01 uM); 0.715 (concentration: 0.1 uM); 0.775 (concentration: 1 uM); 0.84 (concentration: 10 uM); 1.25 (concentration: 100 uM).
For `CC1C(c2ccc(Cl)cc2)SC(=O)N1C(=O)NC1CCCCC1` (stereo not drawn) [Hexythiazox] the same measures were 0.957, 0.999, 0.929, 0.977 and 0.244.
As to `Cc1ccccc1[N+](=O)[O-]` [2-Nitrotoluene], the Renilla luciferase signal was determined as 1.24 (concentration: 0.1 uM), 1.08 (concentration: 1 uM), 1.14 (concentration: 10 uM) and 1.33 (concentration: 100 uM).
